# Inconclusive results are not listed. Activity calls are given as the source filed them. The calls were made as follows: active = hit-call score of the fitted dose curve at least 0.9, where 1 is the maximum; inconclusive = response in the unintended direction; inactive = score below 0.9.
# Assays:
# [1] = biological target: CDK2 (gene 1017) (UniProt P24941); test: NVS_ENZ_hCDK2: NovaScreen (NVS) Enzymatic Assay for human Cyclin-Cependent Kinase 2 (CDK2) (AID 2283144)
# How it was run: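 Cell-free recombinant human CDK2 with fluorescent substrate, product separated by electrophoretic mobility shift; 1 hr read. Primary screen at 25 uM in duplicate, actives retested in concentration-response up to 50 uM; loss of signal versus DMSO.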
# [2] = biological target: human Ephrin type-A Receptor 1 (EphA1), EPHA1 (gene 2041) (UniProt P21709); test: NVS_ENZ_hEphA1: NovaScreen (NVS) Enzymatic Assay for human Ephrin type-A Receptor 1 (EphA1) (AID 2283158);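 also: activity is signal loss versus DMSO meaning EphA1 kinase inhibition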
# Sequence of human Ephrin type-A Receptor 1 (EphA1), EPHA1 (gene 2041) (P21709 whole entry, looked up): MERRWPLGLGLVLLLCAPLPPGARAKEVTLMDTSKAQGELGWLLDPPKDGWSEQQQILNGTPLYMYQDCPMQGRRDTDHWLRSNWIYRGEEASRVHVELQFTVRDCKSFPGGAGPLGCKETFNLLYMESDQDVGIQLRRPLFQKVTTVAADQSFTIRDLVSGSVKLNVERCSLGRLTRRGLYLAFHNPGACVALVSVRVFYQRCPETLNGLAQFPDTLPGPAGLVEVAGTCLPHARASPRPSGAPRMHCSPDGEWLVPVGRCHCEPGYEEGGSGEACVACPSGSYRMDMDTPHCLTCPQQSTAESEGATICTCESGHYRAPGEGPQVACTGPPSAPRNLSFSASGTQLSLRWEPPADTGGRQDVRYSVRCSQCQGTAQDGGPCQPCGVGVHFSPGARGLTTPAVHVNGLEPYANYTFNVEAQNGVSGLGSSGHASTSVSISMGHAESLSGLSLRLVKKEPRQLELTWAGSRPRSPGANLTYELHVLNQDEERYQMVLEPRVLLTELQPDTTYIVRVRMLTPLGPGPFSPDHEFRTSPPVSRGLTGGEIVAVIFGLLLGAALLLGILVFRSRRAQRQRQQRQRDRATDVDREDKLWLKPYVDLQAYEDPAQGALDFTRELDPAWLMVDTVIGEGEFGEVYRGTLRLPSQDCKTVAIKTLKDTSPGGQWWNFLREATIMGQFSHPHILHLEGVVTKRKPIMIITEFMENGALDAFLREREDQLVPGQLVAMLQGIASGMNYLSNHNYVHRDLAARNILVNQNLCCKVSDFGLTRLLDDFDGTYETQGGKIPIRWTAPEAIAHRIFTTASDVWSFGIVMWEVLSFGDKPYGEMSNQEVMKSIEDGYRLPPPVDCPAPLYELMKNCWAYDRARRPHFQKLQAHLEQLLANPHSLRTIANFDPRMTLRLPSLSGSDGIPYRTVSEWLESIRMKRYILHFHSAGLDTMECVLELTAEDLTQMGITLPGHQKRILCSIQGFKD
# How it was run: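 Cell-free kinase activity with recombinant protein, 1 hour after dosing; product separated by electrophoretic mobility shift, fluorescence read. Primary screen at 25 uM in duplicate; hits run as concentration-response up to 50 uM, relative to DMSO.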
# [3] = biological target: human FYN Proto-Oncogene, Src family Tyrosine Kinase (Fyn), FYN (gene 2534) (UniProt P06241); test: NVS_ENZ_hFyn: NovaScreen (NVS) Enzymatic Assay for human FYN Proto-Oncogene, Src family Tyrosine Kinase (Fyn) (AID 2283161)
# How it was run: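 Recombinant enzyme with fluorescent substrate, product separated by electrophoretic mobility shift; read 1 h after dosing. Duplicate 25 uM single-point screen, actives retested in concentration series; loss of signal vs DMSO.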
# [4] = biological target: human c-Jun N-terminal Kinases (JNK2), MAPK9 (gene 5601) (UniProt P45984); test: NVS_ENZ_hJNK2: NovaScreen (NVS) Enzymatic Assay for human c-Jun N-terminal Kinases (JNK2) (AID 2283171)
# How it was run: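 Cell-free recombinant human JNK2 activity assay; fluorescent substrate and product separated by electrophoretic mobility shift, read 1 h after dosing. Primary duplicate screen at 25 uM; actives run in concentration-response up to 50 uM, relative to DMSO.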
# [5] = biological target: Histone deacetylase 3 (Homo sapiens) (UniProt O15379); test: NVS_ENZ_hHDAC3: NovaScreen (NVS) Enzymatic Assay for human Histone Deacetylase 3 (HDAC3) (AID 2283163)
# How it was run: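 Recombinant human HDAC3 with fluorescent substrate, 1 h after dosing; product separated from substrate by electrophoretic mobility shift and read by fluorescence. Primary screen at 25 uM in duplicate; actives (e.g. ≥30% inhibition) retested in concentration-response up to 50 uM.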
# [6] = biological target: human Insulin Receptor (InsR), INSR (gene 3643) (UniProt P06213); test: NVS_ENZ_hInsR: NovaScreen (NVS) Enzymatic Assay for human Insulin Receptor (InsR) (AID 2283168)
# Sequence of human Insulin Receptor (InsR), INSR (gene 3643) (P06213 whole entry, looked up): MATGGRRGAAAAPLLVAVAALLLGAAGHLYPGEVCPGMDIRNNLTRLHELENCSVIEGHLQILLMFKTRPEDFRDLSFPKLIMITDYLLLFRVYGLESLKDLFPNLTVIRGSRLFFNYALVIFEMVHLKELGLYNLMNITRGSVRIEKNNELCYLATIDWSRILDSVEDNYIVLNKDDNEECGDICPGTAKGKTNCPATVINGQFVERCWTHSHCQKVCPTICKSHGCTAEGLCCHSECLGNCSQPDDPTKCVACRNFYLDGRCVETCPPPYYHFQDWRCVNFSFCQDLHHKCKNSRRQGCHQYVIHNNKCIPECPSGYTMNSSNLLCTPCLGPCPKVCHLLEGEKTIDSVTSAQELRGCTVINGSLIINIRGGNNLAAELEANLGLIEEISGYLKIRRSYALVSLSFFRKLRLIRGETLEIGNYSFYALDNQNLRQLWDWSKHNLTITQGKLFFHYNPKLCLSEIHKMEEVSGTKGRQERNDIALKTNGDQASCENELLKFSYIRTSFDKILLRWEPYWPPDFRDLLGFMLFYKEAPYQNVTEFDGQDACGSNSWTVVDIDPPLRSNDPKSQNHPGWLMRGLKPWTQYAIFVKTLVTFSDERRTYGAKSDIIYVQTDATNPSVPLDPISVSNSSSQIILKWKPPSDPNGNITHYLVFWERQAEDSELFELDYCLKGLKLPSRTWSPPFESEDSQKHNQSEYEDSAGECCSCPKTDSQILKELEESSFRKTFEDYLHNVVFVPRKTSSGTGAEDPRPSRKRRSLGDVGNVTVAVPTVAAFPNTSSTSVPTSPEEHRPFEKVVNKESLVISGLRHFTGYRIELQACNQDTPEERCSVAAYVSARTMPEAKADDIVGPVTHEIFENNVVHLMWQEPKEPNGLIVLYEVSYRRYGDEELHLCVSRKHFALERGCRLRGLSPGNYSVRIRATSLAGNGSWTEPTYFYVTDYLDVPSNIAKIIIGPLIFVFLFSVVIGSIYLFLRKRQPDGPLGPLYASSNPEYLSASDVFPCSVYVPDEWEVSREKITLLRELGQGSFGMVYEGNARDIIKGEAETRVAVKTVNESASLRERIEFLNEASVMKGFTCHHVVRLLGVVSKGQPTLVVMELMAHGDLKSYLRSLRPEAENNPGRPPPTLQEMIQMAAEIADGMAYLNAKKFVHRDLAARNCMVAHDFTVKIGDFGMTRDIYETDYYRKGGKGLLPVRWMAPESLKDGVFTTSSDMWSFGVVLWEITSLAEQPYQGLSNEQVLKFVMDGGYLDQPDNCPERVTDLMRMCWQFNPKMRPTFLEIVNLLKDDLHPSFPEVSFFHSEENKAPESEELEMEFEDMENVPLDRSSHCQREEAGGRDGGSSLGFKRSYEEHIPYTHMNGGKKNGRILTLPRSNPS
# How it was run: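 Fluorescent substrate phosphorylation by recombinant kinase, product resolved by electrophoretic mobility shift, read 1 h after dosing. Screened in duplicate at 25 uM; hits (e.g., 30% inhibition) run in concentration-response to 50 uM; DMSO as baseline.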
# [7] = biological target: human LYN Proto-Oncogene, Src family Tyrosine Kinase (LynA), LYN (gene 4067) (UniProt P07948); test: NVS_ENZ_hLynA: NovaScreen (NVS) Enzymatic Assay for human LYN Proto-Oncogene, Src family Tyrosine Kinase (LynA) (AID 2283173)
# How it was run: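 Recombinant kinase with fluorescent substrate; product separated from substrate by electrophoretic mobility shift and read 1 h after dosing. Duplicate screen at 25 uM, then concentration-response up to 50 uM; activity scored as signal loss against DMSO.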
# [8] = biological target: human MAP Kinase-Activated Protein Kinase 2 (MAPKAPK2), MAPKAPK2 (gene 9261) (UniProt P49137); test: NVS_ENZ_hMAPKAPK2: NovaScreen (NVS) Enzymatic Assay for human MAP Kinase-Activated Protein Kinase 2 (MAPKAPK2) (AID 2283178)
# Sequence of human MAP Kinase-Activated Protein Kinase 2 (MAPKAPK2), MAPKAPK2 (gene 9261) (P49137 whole entry, looked up): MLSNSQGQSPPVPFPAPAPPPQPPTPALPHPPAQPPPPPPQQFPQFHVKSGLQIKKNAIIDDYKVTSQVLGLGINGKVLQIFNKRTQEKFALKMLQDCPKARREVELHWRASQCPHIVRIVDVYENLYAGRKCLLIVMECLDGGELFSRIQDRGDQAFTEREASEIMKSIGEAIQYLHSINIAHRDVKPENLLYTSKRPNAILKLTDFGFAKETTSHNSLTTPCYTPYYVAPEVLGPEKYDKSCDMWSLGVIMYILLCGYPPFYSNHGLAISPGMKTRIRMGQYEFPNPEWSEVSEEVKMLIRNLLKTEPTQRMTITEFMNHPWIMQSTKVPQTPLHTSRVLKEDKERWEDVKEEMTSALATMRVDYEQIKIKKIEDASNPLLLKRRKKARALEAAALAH
# How it was run: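 Cell-free recombinant human MAPKAPK2 activity measured by fluorescence with electrophoretic mobility shift separation of substrate and product, 1 hr after dosing. Loss of signal versus DMSO; primary screen at 25 uM, concentration-response up to 50 uM.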
# [9] = biological target: human Matrix Metalloproteinase-2 (MMP2), MMP2 (gene 4313) (UniProt P08253); test: NVS_ENZ_hMMP2: NovaScreen (NVS) Enzymatic Assay for human Matrix Metalloproteinase-2 (MMP2) (AID 2283184)
# Sequence of human Matrix Metalloproteinase-2 (MMP2), MMP2 (gene 4313) (P08253 whole entry, looked up): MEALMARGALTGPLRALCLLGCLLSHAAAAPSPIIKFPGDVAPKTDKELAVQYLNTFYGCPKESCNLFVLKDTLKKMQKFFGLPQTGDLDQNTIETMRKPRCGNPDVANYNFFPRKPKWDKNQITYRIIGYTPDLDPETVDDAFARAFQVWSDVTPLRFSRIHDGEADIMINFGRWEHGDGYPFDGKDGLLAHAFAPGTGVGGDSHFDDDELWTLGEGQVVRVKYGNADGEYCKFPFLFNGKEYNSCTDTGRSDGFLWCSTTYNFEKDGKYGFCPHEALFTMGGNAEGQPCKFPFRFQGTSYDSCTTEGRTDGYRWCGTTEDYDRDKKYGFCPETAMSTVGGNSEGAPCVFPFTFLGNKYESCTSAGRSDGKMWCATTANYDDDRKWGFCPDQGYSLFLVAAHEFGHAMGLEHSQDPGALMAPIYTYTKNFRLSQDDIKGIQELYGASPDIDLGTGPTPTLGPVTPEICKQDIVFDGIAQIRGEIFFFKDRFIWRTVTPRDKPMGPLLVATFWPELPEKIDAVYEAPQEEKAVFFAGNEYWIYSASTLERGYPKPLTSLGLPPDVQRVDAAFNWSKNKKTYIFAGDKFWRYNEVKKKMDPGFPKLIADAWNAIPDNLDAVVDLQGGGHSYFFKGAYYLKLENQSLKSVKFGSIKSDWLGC
# How it was run: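 Cell-free recombinant MMP2 activity with a fluorescent substrate, read 1 h after dosing. Primary screen in duplicate at 25 uM; actives then run in concentration series; loss of signal fitted versus DMSO.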
# [10] = biological target: Glycogen synthase kinase-3 beta (Homo sapiens) (UniProt P49841); test: NVS_ENZ_hGSK3b: NovaScreen (NVS) Enzymatic Assay for human Glycogen Synthase Kinase-3 beta (GSK3b) (AID 2283165)
# Sequence of Glycogen synthase kinase-3 beta (Homo sapiens) (P49841 whole entry, looked up): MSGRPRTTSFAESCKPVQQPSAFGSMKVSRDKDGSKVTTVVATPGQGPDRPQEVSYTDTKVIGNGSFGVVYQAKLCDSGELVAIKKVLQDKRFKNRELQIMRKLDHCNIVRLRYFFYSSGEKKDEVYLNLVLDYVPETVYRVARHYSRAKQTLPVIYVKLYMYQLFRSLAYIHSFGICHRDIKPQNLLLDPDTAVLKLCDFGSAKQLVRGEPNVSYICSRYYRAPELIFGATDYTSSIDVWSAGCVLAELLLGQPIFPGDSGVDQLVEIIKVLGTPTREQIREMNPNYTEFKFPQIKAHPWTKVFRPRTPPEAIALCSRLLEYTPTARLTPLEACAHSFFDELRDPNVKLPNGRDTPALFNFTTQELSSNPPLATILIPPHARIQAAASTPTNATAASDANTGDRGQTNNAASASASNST
# How it was run: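 Recombinant enzyme with specific fluorescent substrate, 1 h, product separated by electrophoretic mobility shift. Primary duplicate screen at 25 uM; actives (e.g. 30% inhibition) followed in singleton concentration-response to 50 uM. Signal loss fitted versus DMSO.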
# [11] = biological target: human Esterase Plasma (ES), BCHE (gene 590) (UniProt P06276); test: NVS_ENZ_hES: NovaScreen (NVS) Enzymatic Assay for human Esterase Plasma (ES) (AID 2283157)
# Sequence of human Esterase Plasma (ES), BCHE (gene 590) (P06276 whole entry, looked up): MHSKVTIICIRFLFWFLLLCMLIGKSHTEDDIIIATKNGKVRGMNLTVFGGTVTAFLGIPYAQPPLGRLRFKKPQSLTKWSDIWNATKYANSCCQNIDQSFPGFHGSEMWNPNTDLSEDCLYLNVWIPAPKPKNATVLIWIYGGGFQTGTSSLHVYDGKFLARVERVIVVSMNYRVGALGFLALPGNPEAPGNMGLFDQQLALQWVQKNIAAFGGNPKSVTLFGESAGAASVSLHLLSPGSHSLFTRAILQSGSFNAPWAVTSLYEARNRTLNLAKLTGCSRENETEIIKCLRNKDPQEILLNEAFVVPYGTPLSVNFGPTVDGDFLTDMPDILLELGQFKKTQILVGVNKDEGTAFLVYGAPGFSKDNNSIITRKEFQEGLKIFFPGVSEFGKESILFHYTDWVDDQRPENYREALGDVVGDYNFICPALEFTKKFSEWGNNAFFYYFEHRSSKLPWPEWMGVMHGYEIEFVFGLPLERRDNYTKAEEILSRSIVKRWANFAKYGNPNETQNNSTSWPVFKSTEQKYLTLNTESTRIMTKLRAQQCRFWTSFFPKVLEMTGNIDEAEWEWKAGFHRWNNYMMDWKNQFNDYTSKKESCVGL
# How it was run: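 Cell-free enzyme assay using esterase extracted from human plasma; colorimetric absorbance read 0.25 hour after dosing. Single-concentration duplicate screen at 25 uM, then concentration-response up to 50 uM; loss of signal scored against DMSO baseline.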
# [12] = biological target: human Janus Kinase 2 (Jak2), JAK2 (gene 3717) (UniProt O60674); test: NVS_ENZ_hJak2: NovaScreen (NVS) Enzymatic Assay for human Janus Kinase 2 (Jak2) (AID 2283169)
# How it was run: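 Cell-free recombinant human JAK2 enzyme activity assay, fluorescence/electrophoretic mobility shift read 1 h after dosing. Screened in duplicate at 25 uM, then concentration-response up to 50 uM; activity as signal loss relative to DMSO.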
# [13] = biological target: Mitogen-activated protein kinase 3 (Homo sapiens) (UniProt P27361); test: NVS_ENZ_hMAPK3: NovaScreen (NVS) Enzymatic Assay for human Mitogen-Activated Protein Kinase 3 (MAPK 3) (AID 2283177)
# How it was run: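 Cell-free enzymatic assay with recombinant protein and specific substrate; fluorescence and electrophoretic mobility shift read-out 1 h after dosing. Primary screen duplicate at 25 uM; actives then run in concentration-response up to 50 uM, loss of signal versus DMSO.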
# [14] = biological target: Collagenase 3 (Homo sapiens) (UniProt P45452); test: NVS_ENZ_hMMP13: NovaScreen (NVS) Enzymatic Assay for human Matrix Metalloproteinase-13 (MMP13) (AID 2283182)
# How it was run: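 Recombinant MMP13 cleaving fluorescent substrate, cell-free, measured 1 h after dosing. Primary duplicate screen at 25 uM; actives tested in concentration-response up to 50 uM; loss of signal relative to DMSO.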
# [15] = biological target: human Elastase, ELANE (gene 1991) (UniProt P08246); test: NVS_ENZ_hElastase: NovaScreen (NVS) Enzymatic Assay for human Elastase (AID 2283153)
# Sequence of human Elastase, ELANE (gene 1991) (P08246 whole entry, looked up): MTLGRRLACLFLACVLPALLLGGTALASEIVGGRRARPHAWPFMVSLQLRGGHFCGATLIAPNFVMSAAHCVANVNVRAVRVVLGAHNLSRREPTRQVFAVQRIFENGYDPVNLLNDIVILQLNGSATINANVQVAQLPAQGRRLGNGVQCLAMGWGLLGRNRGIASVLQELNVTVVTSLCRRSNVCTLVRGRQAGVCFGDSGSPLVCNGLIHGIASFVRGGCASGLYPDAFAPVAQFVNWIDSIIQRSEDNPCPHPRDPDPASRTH
# How it was run: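 Cell-free elastase from human neutrophils, 1.5 h after dosing, activity read by absorbance. Primary screen in duplicate at 25 uM; hits (e.g., 30% inhibition) rerun in singleton concentration-response up to 50 uM, fitted versus DMSO.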
compound,measurement,setting,value
FC(F)(F)C(F)(F)C(F)(F)C(F)(F)C(F)(F)C(F)(F)CCI,outcome,[1],inactive
same,outcome,[2],inactive
CC1=C(/C=C/C(C)=C/C=C/C(C)=C/CO)C(C)(C)CCC1,outcome,[1],inactive
same,outcome,[3],inactive
NCCO,outcome,[3],inactive
same,outcome,[4],inactive
O=c1c(O)c(-c2ccc(O)c(O)c2)oc2cc(O)cc(O)c12,outcome,[5],inactive
CCc1c(C(=O)NN2CCCCC2)nn(-c2ccc(Cl)cc2Cl)c1-c1ccc(Br)cc1,outcome,[6],inactive
Cc1ccc(C(C)C)c(O)c1,outcome,[4],inactive
CC(=O)Oc1ccccc1C(=O)O,outcome,[7],inactive
Nc1ccc2c(c1)C(=O)c1ccccc1C2=O,AC50,[8],16.5 µM (active)
COc1cc(-c2nc(NC(=O)c3cc4cc(C)cc(C)c4n3CC(=O)O)sc2CCC2CCCCC2)c(OC)cc1Cl,AC50,[8],6.49 µM (active)
Cc1nc(-c2ccc3c(c2)CCN(CCC2CCC(NC(=O)/C=C/c4ccc(F)cc4)CC2)CC3)no1 (stereo unspecified),AC50,[9],13.7 µM (active)
Cc1ccc2ncccc2c1,outcome,[9],inactive
Cc1ccc(N(C)C)cc1,outcome,[10],inactive
CCOC(=O)C(C)(C)Oc1ccc(Cl)cc1,outcome,[11],inactive
same,outcome,[12],inactive
CC(C)(C)c1cc(O)c(C(C)(C)C)cc1O,outcome,[11],inactive
CCOC(=O)CCC(=O)OCC,outcome,[8],inactive
O=C(O)CCCCC(=O)O,outcome,[6],inactive
same,outcome,[13],inactive
C[Si]1(C)O[Si](C)(C)O[Si](C)(C)O[Si](C)(C)O1,outcome,[9],inactive
C=CCOC(=O)c1ccccc1C(=O)OCC=C,outcome,[10],inactive
Cc1ccc(Cl)cc1,outcome,[13],inactive
C=CCc1ccc(O)c(OC)c1,outcome,[10],inactive
Cc1nc(C)nc(N2C[C@@H](C)N(c3ccnc([C@@H](C)O)n3)[C@@H](C)C2)n1,AC50,[9],7.26 µM (active)
CC(=O)OCCOCCOCCOC(C)=O,outcome,[6],inactive
CN1CCN(Cc2cc(-c3ccc4[nH]c(=O)oc4c3)co2)[C@@H](c2ccc(F)cc2)C1,AC50,[11],9.48 µM (active)
same,AC50,[14],7.74 µM (active)
CCCCCCCCCCO,outcome,[10],inactive
CN[C@H]1CC[C@@H](c2ccc(Cl)c(Cl)c2)c2ccc(S(N)(=O)=O)cc21,AC50,[14],2.36 µM (active)
COCCOC[C@H](CC1(C(=O)NC2CCC(C(=O)O)CC2)CCCC1)C(=O)Oc1ccc2c(c1)CCC2 (stereo partly specified),outcome,[11],inactive
same,AC50,[14],17.3 µM (active)
same,AC50,[9],19.8 µM (active)
CCCc1cc(=O)[nH]c(=S)[nH]1,outcome,[10],inactive
same,outcome,[9],inactive
O=[N+]([O-])C(CO)(CO)CO,outcome,[10],inactive
Cc1oc(-c2ccccc2)nc1CCOc1cccc2c1ccn2CCC(=O)O,AC50,[15],11.9 µM (active)
same,outcome,[2],inactive
same,outcome,[12],inactive
CC(C)c1ccc(C(=O)N=C(N)N)cc1S(C)(=O)=O,outcome,[5],inactive
same,outcome,[10],inactive
same,outcome,[8],inactive
Cc1cc(=O)[nH]c(=S)[nH]1,outcome,[11],inactive
NCC1(Cc2noc(=O)[nH]2)CCCCC1,outcome,[11],inactive
c1cc(-c2ccncc2)ccn1,outcome,[14],inactive
Cc1cccc(Nc2cc(Cl)nc(SCC(=O)O)n2)c1C,outcome,[15],inactive
Nc1nc(N)c2nc(CNc3ccc(C(=O)N[C@@H](CCC(=O)O)C(=O)O)cc3)cnc2n1,outcome,[15],inactive
same,outcome,[11],inactive
same,AC50,[12],21.9 µM (active)
COc1cc(C=O)ccc1O,outcome,[15],inactive
same,outcome,[2],inactive
same,outcome,[6],inactive
NC(=O)Cn1c(=O)cc(CCN2CCN(c3nccc4sccc34)CC2)c2ccc(F)cc21,AC50,[11],13 µM (active)
same,outcome,[10],inactive
CCCCCCCCCCCCCCCC,outcome,[12],inactive
